TDP1 inh: TDP1 (human) enzyme inhibition. Q9NUW8. recombinant TDP1, AlphaScreen DNA substrate cleavage. Potency, µM (series often up to 130 µM), for inactives: at the highest dose activity change, negative = inhibition, most hits filed as inhibitors. 350,000 compounds, 0.28% hits; also: potency is read from the fitted curve at half-maximal effect; nearly all actives have a fitted effect of over 40% in size
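Recombinant human Tdp1 (E. coli-expressed, 1 nM final) preincubated with compounds 15 min at room temperature, then 5'-biotin/3'-phosphotyrosine-FITC DNA substrate (15 nM final) added for 5 min. AlphaScreen beads (10 ug/ml final) added 10 min; cleavage lowers signal.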
Six1-Eya2 blk: blocks human Six1 binding to Eya2. Q15475+O00167. AlphaScreen GST-Six1/His-Eya2 binding, biochemical; hits give low values. activity change, % (no concentration beside the values). 360,000 compounds, 0.56% hits. AID 651725; in the data active = activity change below about -65%; inconclusive = mostly about -30% to -63%
Target sequence (O00167 whole entry, looked up): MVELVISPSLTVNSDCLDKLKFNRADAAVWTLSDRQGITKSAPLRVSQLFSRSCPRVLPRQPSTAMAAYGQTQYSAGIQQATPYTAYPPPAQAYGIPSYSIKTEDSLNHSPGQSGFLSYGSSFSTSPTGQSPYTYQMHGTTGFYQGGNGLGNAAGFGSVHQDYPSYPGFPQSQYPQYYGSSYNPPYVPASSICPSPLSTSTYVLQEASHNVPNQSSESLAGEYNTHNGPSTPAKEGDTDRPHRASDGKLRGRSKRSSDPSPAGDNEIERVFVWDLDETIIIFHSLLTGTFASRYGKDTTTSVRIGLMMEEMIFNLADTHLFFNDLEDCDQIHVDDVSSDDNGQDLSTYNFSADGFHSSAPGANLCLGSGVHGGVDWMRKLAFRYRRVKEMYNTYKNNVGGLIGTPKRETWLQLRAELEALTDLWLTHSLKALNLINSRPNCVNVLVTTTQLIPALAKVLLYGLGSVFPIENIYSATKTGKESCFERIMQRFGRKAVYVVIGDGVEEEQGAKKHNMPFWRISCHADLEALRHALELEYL
Target sequence (Q15475 whole entry, looked up): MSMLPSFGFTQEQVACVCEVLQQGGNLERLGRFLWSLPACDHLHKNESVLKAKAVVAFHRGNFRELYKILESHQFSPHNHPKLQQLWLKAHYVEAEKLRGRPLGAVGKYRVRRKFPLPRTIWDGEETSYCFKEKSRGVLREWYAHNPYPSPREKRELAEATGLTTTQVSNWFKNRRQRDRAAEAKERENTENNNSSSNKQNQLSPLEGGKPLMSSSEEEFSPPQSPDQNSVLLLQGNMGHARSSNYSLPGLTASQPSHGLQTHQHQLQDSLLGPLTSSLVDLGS
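Homogeneous AlphaScreen proximity assay pairing GST-Six1 with His-tagged Eya2 (added as 5X mix: 250 nM and 500 nM) in 50 mM Tris pH 8.0, 300 mM NaCl, 1 mM TCEP. Glutathione donor and nickel acceptor beads; 1 h, 37 °C, dark.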
TDP1 cell CPT: DT40-hTDP1 cell growth loss with CPT; chicken DT40 Tdp1-/-;hTDP1 cells + 20 nM CPT, ATP luminescence, 48 h; Potency, µM (titrated, usually from 46.2 µM), for the others: top-dose activity change, negative = growth inhibition, most hits filed as inhibitors; 420,000 compounds, 12% hits; AID 686979; also: potency is read from the fitted curve at half-maximal effect; nearly all actives have a fitted effect of over 55% in size
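Cell growth measured by CellTiter-Glo luminescence after a minimum 48 h, 37 C compound exposure with 20 nM CPT in Tdp1-knockout DT40 cells stably expressing hTDP1, seeded 400/well; qHTS titration format.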
DT40 TDP1 no CPT: qHTS for Inhibitors of human tyrosyl-DNA phosphodiesterase 1 (TDP1): qHTS in cells in absence of CPT | DT40 Tdp1-/- hTDP1 cells, no CPT, ATP luminescence, 48 h | Potency, µM (doses to about 46.2 µM), for inactives: at the highest dose activity change, negative = growth inhibition, hits mostly inhibitors | 420,000 compounds, 15% hits | AID 686978, 2013; also: potency is read from the fitted curve at half-maximal effect; nearly all actives have a fitted effect of over 55% in size
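Camptothecin absent (DMSO only). Human TDP1-complemented DT40 knockout cells, 400 cells/well, 37 °C for minimum 48 hr; ATP measured via CellTiter-Glo, 30 min dark incubation, luminescence.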
IL-1B inflam inh: blocks inflammasome-driven IL-1 beta release; activity change, % at 57.5 µM; 360,000 compounds, 4.7% hits; AID 743279; THP-1 LPS/ATP IL-1B secretion, AlphaLISA, 16 h; hits give low values; in the data active = activity change below about -50%; inconclusive = mostly about -30% to -49%
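Secreted IL-1B measured by AlphaLISA bead assay after 16 h compound exposure of THP-1 cells; compounds (final up to 57.5 uM) added 1 h before LPS (250 ng/mL) and ATP (1.25 mM) stimulation; lower signal means less secretion.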
CtBP-E1A inh: inhibitors of CtBP/E1A interaction. AlphaScreen GST-E1A/His-CtBP binding, 1536-well; hits give low values. activity change, % (concentration not given with the values). 340,000 compounds, 0.49% hits. AID 651724; in the data active = activity change below about -65%; inconclusive = mostly about -30% to -63%
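AlphaScreen with 125 nM GST-E1A and 125 nM His-CtBP (5X stocks) in Tris pH 8.0, 300 mM NaCl, BSA, Tween 20, TCEP. Compounds preincubated 2 h at 37 deg C, then glutathione donor/nickel acceptor beads added for 1 h at 37 deg C in dark.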
Active calls of the source: *; i = inactive; ? = inconclusive; . = not tested or not shown; [ ] = dose if it differs, or a comment. A selection: hits, their analogues and other compounds. The true share with any hit is near 18%. Unless noted, calls follow the shape of the dose curve; as a rule, active = well fitted curve in the direction sought with a large enough effect; inconclusive = small, poorly fitted or top-dose-only effect, or another doubt; inactive = no such curve, though single readings can be large; an effect the other way counts as inactive or inconclusive. % is scaled to controls: 0 for no effect and ±100 for the full control effect.

SMILES | TDP1 inh | Six1-Eya2 blk | TDP1 cell CPT | DT40 TDP1 no CPT | IL-1B inflam inh | CtBP-E1A inh
Cn1c(=O)c2c(nc(N/N=C/c3cccs3)n2Cc2ccccc2)n(C)c1=O | 7% | 1 | ? | 23µM* | 23 | -8
COc1ccc(C)cc1-n1nnnc1SCn1nnc2ccccc2c1=O | 2% | 0 | 16µM* | 16µM* | -14 | 2
Cc1nn(C)cc1/C=C/C(=O)c1ccccc1 | 7% | -12 | -26% | -23% | ? | 0
CCOC(=O)C1CCN(C(=O)c2ccc(OCC(=O)Nc3cccc(C(F)(F)F)c3)c(OC)c2)CC1 | . | 1 | 13µM* | 9.2µM* | ? | -14
COc1ccc(-c2cc(C(=O)NCc3ccc(F)cc3)[nH]n2)c(C)c1 | . | -8 | 18µM* | ? | -8 | -3
Clc1cccc(-c2cc3nc4c(c(N5CCNCC5)n3n2)CCCC4)c1 | -5% | . | . | . | . | .
CCCC(=O)N1CCc2cc(OC)c(OC)cc2C1COc1ccc2c(C)cc(=O)oc2c1 (stereo not given) | 9% | . | ? | 13µM* | . | .
Cc1ccc(C)c(S(=O)(=O)NCc2ccc(C(=O)N3CCC(Cc4ccccc4)CC3)cc2)c1 | 4% | -7 | ? | ? | -57* | -15
Cn1nnc(NC(=S)NC(=O)c2ccc(-c3ccc(Br)cc3)o2)n1 | 8% | -72* | 12% | ? | -13 | -69*
c1ccc(-c2cc3nc(NCC4CC4)nc(NCC4CCCCC4)c3s2)cc1 | . | 1 | 4.6µM* | 2.9µM* | -109* | -7
O=C(CN1C(=O)CCC1=O)NCC12CC3CC(CC(C3)C1)C2 | -2% | 2 | ? | 26µM* | ? | 3
CC12C=C(/C=C/C=C/c3ccco3)C(C)(C1)C(/C=C/c1ccco1)CC2=O (stereo not given) | 2µM* | . | . | . | . | .
COc1ccc(Cc2n[nH]c(=S)n2C)cc1Br | -3% | 1 | 1% | -10% | -68* | 1
O=S(=O)(NCCSc1nc2ccccc2o1)c1ccccc1 | 2% | -12 | 16µM* | 16µM* | 0 | -11
CCOc1cccc(/C=N/NC(=S)Nc2cc(S(=O)(=O)N3CCOCC3)ccc2N2CCOCC2)c1O | 8% | -87* | 5.8µM* | 5.8µM* | -15 | -97*
CC(C)CC1Nc2ccc(C(=O)NCCCN3CCOCC3)cc2NC1=O (stereo not given) | -12% | 24 | 26µM* | 16µM* | 1 | -1
COc1ccc(OC)c(-c2cc(-c3cccnc3)nc(N)c2C#N)c1 | 0% | 11 | 0.92µM* | 0.92µM* | 16 | -1
CCOC(=O)c1ccc2nc(C)c(C)nc2c1 | . | 9 | 10% | 12% | 5 | 7
CCOC(=O)c1ccccc1NC(=O)c1c(C)oc2ncnc(N3CCOCC3)c12 | 1% | . | ? | 21µM* | . | .
Cc1cnc(CN2CCc3c([nH]c4ccccc34)C2CC(C)C)[nH]1 (stereo not given) | 0% | -23 | ? | ? | ? | -18
CC(C)CN(C(=O)CN1CCOCC1)c1c(N)n(CC(C)C)c(=O)[nH]c1=O | 0% | 2 | -28% | -30% | 16 | -1
C=CCn1c(O)c(N=NC(=O)CNC(=O)/C=C/c2ccco2)c2ccccc21 | ? | -12 | 1% | -12% | 39 | -6
Cc1cccc(N2CCN(C(=O)c3ccc(CS(=O)Cc4cccc(Cl)c4)o3)CC2)c1C (stereo not given) | 5% | -10 | ? | ? | -4 | .
O=C(NCC(=O)N1CCN(c2ccccc2F)CC1)c1ccco1 | 8% | 7 | -6% | -20% | 4 | -2
Cc1cc(C)cc(NC(=O)COC(=O)CCCC2=NS(=O)(=O)c3ccccc3N2)c1 | -2% | -15 | 1% | 10% | -5 | -10
SMILES | TDP1 inh | Six1-Eya2 blk | TDP1 cell CPT | DT40 TDP1 no CPT | IL-1B inflam inh | CtBP-E1A inh
O=C(Nc1ccccc1)C1CC2CCC1C2 (stereo not given) | . | 8 | 12% | 15% | 9 | 9
Cn1cccc1C(=O)NNC(=O)c1ccccc1Br | -13% | -2 | -7% | 0% | -5 | -7
COc1cccc(C(C(=O)NC2CCCC2)N(C(=O)c2ccco2)c2ccccc2F)c1OC (stereo not given) | . | 0 | -22% | ? | -6 | -4
CC(=O)N(C)N1c2ccccc2CCc2ccccc21 | . | 7 | ? | 15µM* | 27 | 5
CCOC(=O)C(Cc1ccc(NC(=O)/C(=C/c2ccccc2)NC(=O)c2ccccc2)cc1)N1C(=O)c2ccccc2C1=O (stereo not given) | -4% | -1 | 5.2µM* | 5.8µM* | 26 | -1
O=C(c1ccccc1NS(=O)(=O)c1ccccc1[N+](=O)[O-])N1CCCC1 | 4% | -1 | -17% | -11% | i | 2
Cc1ccc2nc(/C(C#N)=C\c3cc(O)ccc3[N+](=O)[O-])[nH]c2c1 | 6% | -6 | -8% | -22% | 3 | .
Cc1ccc(C2(O)CN(c3ccccc3)C3=[N+]2CCS3)cc1 (stereo not given) | 4% | 4 | ? | ? | -76* | -18
CCCN1C(C(=O)c2ccccc2)=C(OC(=O)c2ccc(F)cc2)c2ccccc2S1(=O)=O | 6% | . | 5.2µM* | 4.6µM* | . | .
COc1ccc(CNC(=O)Cn2cc([N+](=O)[O-])cn2)cc1 | . | 5 | 3% | -19% | 3 | -3
c1cc2c3c(cccc3c1)-c1cnccc1-2 | . | 0 | 15% | -24% | -66* | 13
CC(C)c1ccc(CNc2nc(-c3ccco3)nn2S(=O)(=O)c2ccc(F)cc2)cc1 | 3% | . | 21µM* | ? | . | .
CSc1nnc([C@H](C)NC(=O)OC(C)(C)C)o1 | 10% | 4 | 13% | 5% | 0 | 2
Cc1ccnc(NC(=O)c2cccc(NC(=O)COc3ccccc3)c2)c1 | 0% | -2 | ? | ? | 1 | 7
COCCn1c(/C=C/c2ccccc2)nc2ccccc21 | 0% | 33 | -22% | ? | -2 | 16
